Measurements as given in PubChem BioAssay (NCATS).
Records with an inconclusive call do not appear. The source made the active and inactive calls. Unless noted, the call rests on the fitted dose curve.

What was measured:
[1] = qHTS for Inhibitors of the Functional Ribonucleoprotein Complex (vRNP) of Lassa (LASV) Arenavirus: LASV Primary Screen - GLuc reporter signal (AID 1347082; calls by dose curve; tested in HEK293 reporter line; further: on the % scale 0 is the no-effect control and ±100 the full control effect; nearly all actives have a fitted effect of over 60% in size)
[2] = qHTS for Inhibitors of the Functional Ribonucleoprotein Complex (vRNP) of Lymphocytic Choriomeningitis Arenaviruses (LCMV): Viability assay - alamar blue signal for LCMV Primary Screen (AID 1347085; calls by dose curve; tested in HEK293 reporter line; further: nearly all actives have a fitted effect of over 80% in size; further: potency means the concentration at half of the fitted maximal effect)
[3] = Cytotoxicity counterscreen for inhibitors of SARS-CoV-2 cell entry (AID 1645845); further: nearly all actives have a fitted effect of over 50% in size
How it was run: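 Expi293F/hACE2 cells seeded overnight; cpd pin-transferred in DMSO, 1 h preincubation, + media, 48 h 37 C 5% CO2; ATPLite 1step luminescence; normalized to cells and no cells.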

[4] = Primary qHTS to identify inhibitors of SARS-CoV-2 cell entry (AID 1645846); conditions: activity change, negative = inhibition: at 57.1 µM (top of the series) unless noted; further: nearly all actives have a fitted effect of over 45% in size; further: potency means the concentration at half of the fitted maximal effect
How it was run: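 Data are normalized to wells receiving SARS-CoV-2-S pseudoparticles and those given bald particles. Entry signal was luciferase luminescence in stable hACE2 Expi293F cells, 48 hr post-infection, after 1 hr compound pretreatment.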

CRL-7250 = normal cell line; test: qHTS assay to identify novel small-molecules to repurpose for Merkel cell carcinoma treatment (AID 1296009; active means well fitted inhibition curve with a large enough effect; further: nearly all actives have a fitted effect of over 60% in size); conditions: MCC and control cell lines, CellTiter-Glo viability, 72 h; series mostly up to 92 µM
How it was run: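 Cells exposed to NPC (8-point) and MIPE (11-point) compound dilutions for 72 hr at 37 degree celsius; viability read by CellTiter-Glo luminescence, normalized to no-cell and DMSO in-plate controls.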

[5] = qHTS for Inhibitors of the Functional Ribonucleoprotein Complex (vRNP) of Lassa (LASV) Arenavirus: Viability assay - alamar blue signal for LASV Primary Screen (AID 1347083; calls by dose curve; tested in HEK293 reporter line; further: nearly all actives have a fitted effect of over 80% in size; further: potency means the concentration at half of the fitted maximal effect)
[6] = biological target: Nucleoprotein (Lymphocytic choriomeningitis virus (strain Armstrong)) (UniProt P09992); test: qHTS for Inhibitors of the Functional Ribonucleoprotein Complex (vRNP) of Lymphocytic Choriomeningitis Arenaviruses (LCMV): LCMV Primary Screen - GLuc reporter signal (AID 1347086); further: nearly all actives have a fitted effect of over 70% in size; further: potency means the concentration at half of the fitted maximal effect; on activity change, negative = inhibition: on the % scale 0 is the no-effect control and ±100 the full control effect
[7] = Primary qHTS for inhibitors of SARS-S pseudo-typed particle cell entry (AID 1479145); further: nearly all actives have a fitted effect of over 45% in size; on activity change, negative = inhibition: on the % scale 0 is the no-effect control and ±100 the full control effect
[8] = Primary qHTS for Huh7 cytotoxicity: counterscreen for inhibitors of MERS-S pseudotyped particle cell entry (AID 1479147); conditions: outcome: dose series up to 57.1 µM unless noted
[9] = Primary qHTS for Vero E6 cytotoxicity: counterscreen for inhibitors of SARS-S pseudo-typed particle cell entry (AID 1479150); conditions: outcome: dose series up to 57.1 µM unless noted
[10] = qHTS profiling of the MIPE4 collection as inhibitors of Plasmodium falciparum (3D7) proliferation (AID 743344; call rule not given here;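 further: scaled between DMSO vehicle wells and 0.29 µM artemisinin as full inhibition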); conditions: P. falciparum 3D7 in erythrocytes, SYBR Green DNA fluorescence, 72 h; at 28.5 µM (top of the series) unless noted
How it was run: (§1)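 Erythrocytes infected with P. falciparum (0.3% parasitemia, 2.5% hematocrit) incubated with compounds 72 h at 37 C, 5% CO2. Lysis with saponin/Triton buffer containing SYBR Green I, overnight at room temperature in the dark; DNA fluorescence (485/535 nm) normalised to 0.29 uM artemisinin and DMSO.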

[11] = qHTS profiling of the MIPE4 collection as inhibitors of Plasmodium falciparum (DD2) proliferation (AID 743345; call rule not given here); conditions: P. falciparum Dd2 in erythrocytes, SYBR Green DNA, 72 h; at 28.5 µM (top of the series) unless noted
How it was run: as §1

[12] = qHTS profiling of the MIPE4 collection as inhibitors of Plasmodium falciparum (DD2) proliferation (Rep 2) (AID 743346; call rule not given here); conditions: P. falciparum Dd2 in erythrocytes, SYBR Green DNA, 72 h; at 28.5 µM (top of the series) unless noted
How it was run: as §1

[13] = qHTS profiling of the MIPE4 collection as inhibitors of Plasmodium falciparum (HB3) proliferation (AID 743347; call rule not given here;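 further: plate controls were DMSO vehicle wells for no effect and artemisinin wells for full effect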); conditions: P. falciparum HB3 in erythrocytes, SYBR Green DNA, 72 h; at 28.5 µM (top of the series) unless noted
How it was run: as §1

[14] = Primary qHTS for inhibitors of MERS-S pseudo-typed particle cell entry (AID 1479149); further: nearly all actives have a fitted effect of over 60% in size
[15] = Confirmatory qHTS to identify inhibitors of SARS-CoV-2 cell entry (AID 1645844); further: potency means the concentration at half of the fitted maximal effect; nearly all actives have a fitted effect of over 45% in size
How it was run: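 HEK293-ACE2 cells (Expi293F stably expressing human ACE2) were pretreated with compounds for 1 hr at 37C, then infected with MLV-based particles carrying Wuhan-Hu-1 spike (C-terminal 19-aa truncation). Luciferase luminescence read after 48 hr; normalized to spike PP (100%) and bald PP (0%).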

[16] = VSVG counterscreen qHTS to identify inhibitors of SARS-CoV-2 cell entry (AID 1645847); further: potency means the concentration at half of the fitted maximal effect; nearly all actives have a fitted effect of over 65% in size
How it was run: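 Counterscreen using VSV-G (not spike) pseudotyped MLV particles on ACE2-expressing Expi293F cells after 1 h compound preincubation; infection ran 48 h at 37 °C. Data normalized to VSV-G PP and bald-PP wells.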

Chain of Nucleoprotein (Lymphocytic choriomeningitis virus (strain Armstrong)) (P09992 whole entry, looked up): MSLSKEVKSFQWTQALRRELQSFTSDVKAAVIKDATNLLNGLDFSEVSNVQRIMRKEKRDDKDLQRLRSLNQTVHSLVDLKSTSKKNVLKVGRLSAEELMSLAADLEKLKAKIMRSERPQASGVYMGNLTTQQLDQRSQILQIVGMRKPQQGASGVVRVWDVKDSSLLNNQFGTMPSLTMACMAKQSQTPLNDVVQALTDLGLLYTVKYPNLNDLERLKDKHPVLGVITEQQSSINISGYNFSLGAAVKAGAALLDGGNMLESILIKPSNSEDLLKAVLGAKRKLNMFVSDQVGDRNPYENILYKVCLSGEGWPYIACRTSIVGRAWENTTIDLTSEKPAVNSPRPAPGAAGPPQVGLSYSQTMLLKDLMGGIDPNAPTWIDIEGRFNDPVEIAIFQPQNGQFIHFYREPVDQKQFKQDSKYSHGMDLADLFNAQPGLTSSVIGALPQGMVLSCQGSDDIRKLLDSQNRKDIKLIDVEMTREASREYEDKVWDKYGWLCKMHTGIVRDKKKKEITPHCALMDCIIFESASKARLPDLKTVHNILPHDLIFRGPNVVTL

COC(=O)[C@H](CCCN=C(N)N)NS(=O)(=O)c1ccc(C)cc1
-0.183%: activity change, negative = inhibition [4]
inactive: Potency [1] | Potency [3] | Potency (CRL-7250)
active: Potency [2] 17.2 µM

N#Cc1c(N(CC(=O)O)CC(=O)O)sc(C(=O)O)c1CC(=O)O
inactive: Potency [1] | Potency [5] | Potency [6] | activity change, negative = inhibition [7] -19.2% [at 0.573 µM] | outcome [8] inactive [at 0.573 µM] | outcome [9] inactive [at 0.573 µM] | outcome [3] inactive [at 0.702 µM] | outcome [4] inactive [at 0.702 µM] | Potency (CRL-7250)

CCOC1OC(=O)C[C@H]1NC(=O)[C@@H]1CCCN1C(=O)[C@@H](NC(=O)c1ccc(N)c(Cl)c1)C(C)(C)C (stereo partly specified)
67.6%: parasite growth, % of control (lower = inhibition) [12]
265%: parasite growth, % of DMSO control [10]
97.4%: parasite growth remaining, % of DMSO control (lower = more inhibition) [11]
216%: growth, % of control [13]
inactive: Potency [1] | Potency [5] | Potency [2] | Potency (CRL-7250)

COc1cccc(Nc2c(C(N)=O)cnc3c(C)cc(S(=O)(=O)c4cccc(C(=O)N(C)C)c4)cc23)c1
active: Potency [5] 21.1 µM | Potency [2] 13.3 µM | Potency [6] 16.8 µM
inactive: Potency [3] | Potency [4] | Potency (CRL-7250)

CC(C)(OCc1nn(Cc2ccccc2)c2ccccc12)C(=O)O
inactive: Potency [1] | Potency [3] | Potency [4] | Potency (CRL-7250)

Cc1c(NC(=O)c2ccc(C(C)(C)C)cc2)cccc1-c1cn(C)c(=O)c(Nc2ccc(C(=O)N3CCOCC3)cc2)n1
inactive: Potency [1] | Potency [5] | Potency [6] | Potency [3] | Potency [4] | Potency (CRL-7250)

COc1ccc([C@@H]2CC(=O)c3c(O)cc(O[C@@H]4O[C@H](CO[C@@H]5O[C@@H](C)[C@H](O)[C@@H](O)[C@@H]5O)[C@@H](O)[C@H](O)[C@@H]4O)cc3O2)cc1O
inactive: Potency [1] | Potency [5] | Potency [6] | Potency [7] | outcome [8] | Potency [14] | outcome [9] | Potency [3] | Potency (CRL-7250)
-5.46%: activity change, negative = inhibition [4]

Nc1nc(=O)n([C@H]2C[C@H](O)[C@@H](CO)O2)cc1F
-95.3%: activity change, negative = inhibition [4]
active: Potency [5] 0.769 µM | Potency [2] 1.93 µM | Potency [15] 0.0108 µM | Potency [16] 0.0136 µM
inactive: Potency [3] | Potency (CRL-7250)

Nc1ncnc2c1ncn2[C@@H]1O[C@H](CO)[C@@H](O)[C@@H]1O
inactive: Potency [1] | Potency [5] | Potency [6] | Potency [3] | Potency (CRL-7250)
active: Potency [4] 28.2 µM
